Source: PubChem BioAssay (Tox21)
Results filed as inconclusive are left out. Activity calls are given as the source filed them. Unless noted, the call rests on the fitted dose curve; in most records, active means well fitted curve in the direction sought with a large enough effect in the repeat runs; inconclusive means weak or mixed curves; inactive means no such curve, though single readings can be large; an effect the other way counts as inactive or inconclusive.

Columns and labels:
[1] = qHTS assay to identify small molecule agonists of the peroxisome proliferator-activated receptor delta (PPARd) signaling pathway - cell viability counter screen (AID 743211); further: on the % scale 0 is the no-effect control and ±100 the full control effect; nearly all actives have a fitted effect of over 55% in size
Procedure, shortened: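 Multiplexed format: after the 2 h room-temperature LiveBLAzer B/G FRET step, CellTiter-Glo was added to the same wells. Luminescence after 30 min gave cell viability; compound exposure was 17 h at 37C.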

[2] = molecular target: Peroxisome proliferator-activated receptor delta (Homo sapiens) (UniProt Q03181); test: qHTS assay to identify small molecule agonists of the peroxisome proliferator-activated receptor delta (PPARd) signaling pathway (AID 743212; calls by dose curve; further: on the % scale 0 is the no-effect control and ±100 the full control effect)
Sequence of Peroxisome proliferator-activated receptor delta (Homo sapiens) (Q03181 whole entry, looked up): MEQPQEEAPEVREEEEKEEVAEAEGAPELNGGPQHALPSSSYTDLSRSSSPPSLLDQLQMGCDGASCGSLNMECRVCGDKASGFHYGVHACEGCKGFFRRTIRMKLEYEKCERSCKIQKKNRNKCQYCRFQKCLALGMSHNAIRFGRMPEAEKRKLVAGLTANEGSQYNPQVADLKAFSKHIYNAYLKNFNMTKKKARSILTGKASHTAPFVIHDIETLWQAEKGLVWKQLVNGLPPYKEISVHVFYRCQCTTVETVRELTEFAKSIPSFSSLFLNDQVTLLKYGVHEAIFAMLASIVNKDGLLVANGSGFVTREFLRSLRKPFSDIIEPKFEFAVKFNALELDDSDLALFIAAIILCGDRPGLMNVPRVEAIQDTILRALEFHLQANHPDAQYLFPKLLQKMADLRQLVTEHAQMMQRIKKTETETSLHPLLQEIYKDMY
Procedure, shortened: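 GeneBLAzer PPARd UAS-bla HEK293H cells (beta-lactamase reporter under UAS control), plated and rested 5 h at 37 C, then exposed to compounds in DMSO at 37 C; LiveBLAzer B/G FRET substrate added, 2 h room temperature, fluorescence read.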

[3] = qHTS assay to identify small molecule antagonists of the peroxisome proliferator-activated receptor delta (PPARd) signaling pathway - cell viability counter screen (AID 743213); further: on the % scale 0 is the no-effect control and ±100 the full control effect; nearly all actives have a fitted effect of over 50% in size
Procedure, shortened: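 HEK293H cells with the PPARd UAS-bla reporter, co-treated 17 h at 37 C with compounds and L165041 (300 nM final), were lysed with CellTiter-Glo. Luminescence indicated viable cell content.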

[4] = molecular target: Peroxisome proliferator-activated receptor delta (Homo sapiens) (UniProt Q03181); test: qHTS assay to identify small molecule antagonists of the peroxisome proliferator-activated receptor delta (PPARd) signaling pathway (AID 743215; active means well fitted inhibition curve with a large enough effect in the signal ratio in the repeat runs, not every such curve was filed as active; the % refers to the signal ratio;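 further: cells stimulated with agonist L165041 at 300 nM final during compound exposure; series mostly up to about 62 µM; on the % scale 0 is the no-effect control and ±100 the full control effect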)
Procedure, shortened: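 PPARd-bla HEK293H cells (UAS-bla reporter) preincubated 5 h, then given compound plus 300 nM final L165041 agonist for 17 h at 37 C. Beta-lactamase activity read by LiveBLAzer B/G FRET substrate fluorescence after 2 h at room temperature.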

[5] = molecular target: Bile acid receptor (Homo sapiens) (UniProt Q96RI1); test: qHTS assay to identify small molecule antagonists of the farnesoid-X-receptor (FXR) signaling pathway (AID 743217; active means well fitted inhibition curve with a large enough effect in the signal ratio in the repeat runs, not every such curve was filed as active; the % refers to the signal ratio; further: on the % scale 0 is the no-effect control and ±100 the full control effect)
Sequence of Bile acid receptor (Homo sapiens) (Q96RI1 whole entry, looked up): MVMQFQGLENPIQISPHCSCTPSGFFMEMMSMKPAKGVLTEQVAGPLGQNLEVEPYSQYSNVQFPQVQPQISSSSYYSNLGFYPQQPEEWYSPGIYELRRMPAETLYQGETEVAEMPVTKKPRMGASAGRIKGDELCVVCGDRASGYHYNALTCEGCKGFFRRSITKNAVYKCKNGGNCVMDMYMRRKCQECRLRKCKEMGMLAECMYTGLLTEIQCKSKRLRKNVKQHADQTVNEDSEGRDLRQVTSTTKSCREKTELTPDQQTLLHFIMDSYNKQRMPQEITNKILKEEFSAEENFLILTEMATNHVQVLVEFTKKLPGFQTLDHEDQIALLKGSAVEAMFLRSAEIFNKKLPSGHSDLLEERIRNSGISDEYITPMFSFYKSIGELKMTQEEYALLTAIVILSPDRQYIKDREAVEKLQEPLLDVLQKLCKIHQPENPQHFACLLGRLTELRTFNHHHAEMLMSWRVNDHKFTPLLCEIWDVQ
Procedure, shortened: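 FXR-UAS-bla HEK 293T cells (beta-lactamase reporter) given compound plus chenodeoxycholic acid (50 uM final), 16 h at 37C. LiveBLAzer B/G FRET substrate added for 2 h at room temperature; fluorescence read.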

[6] = qHTS assay to identify small molecule agonists of the farnesoid-X-receptor (FXR) signaling pathway - cell viability counter screen (AID 743218); further: on the % scale 0 is the no-effect control and ±100 the full control effect; nearly all actives have a fitted effect of over 45% in size
Procedure, shortened: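 FXR-UAS-bla HEK 293T cells exposed to compounds for 16 h at 37C. Cytotoxicity read in the same wells by CellTiter-Glo luminescence after 30 min at room temperature, following the beta-lactamase FRET read.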

[7] = molecular target: Bile acid receptor (Homo sapiens) (UniProt Q96RI1); test: qHTS assay to identify small molecule agonists of the farnesoid-X-receptor (FXR) signaling pathway (AID 743220; active means well fitted activation curve with a large enough effect in the signal ratio in the repeat runs, not every such curve was filed as active; the % refers to the signal ratio; further: on the % scale 0 is the no-effect control and ±100 the full control effect)
Procedure, shortened: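 Beta-lactamase reporter under UAS control in GeneBLAzer FXR HEK 293T cells (5000/well) measured with LiveBLAzer FRET substrate after 2 h at room temperature. Compound exposure lasted 16 h at 37C.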

[8] = qHTS assay to identify small molecule antagonists of the farnesoid-X-receptor (FXR) signaling pathway - cell viability counter screen (AID 743221; active means well fitted cell-killing curve with a large enough effect in the repeat runs, not every such curve was filed as active; further: on the % scale 0 is the no-effect control and ±100 the full control effect; nearly all actives have a fitted effect of over 50% in size)
Procedure, shortened: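 CellTiter-Glo, 30 min RT, luminescence; same wells as the LiveBLAzer FRET read. Cells: FXR-UAS-bla HEK 293T. Treatment: compound with chenodeoxycholic acid 50 uM final, 16 h at 37 C.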

[9] = molecular target: Vitamin D3 receptor (Homo sapiens) (UniProt P11473); test: qHTS assay to identify small molecule antagonists of the vitamin D receptor (VDR) signaling pathway (AID 743223; active means well fitted inhibition curve with a large enough effect in the signal ratio in the repeat runs, not every such curve was filed as active; the % refers to the signal ratio; further: on the % scale 0 is the no-effect control and ±100 the full control effect)
Sequence of Vitamin D3 receptor (Homo sapiens) (P11473 whole entry, looked up): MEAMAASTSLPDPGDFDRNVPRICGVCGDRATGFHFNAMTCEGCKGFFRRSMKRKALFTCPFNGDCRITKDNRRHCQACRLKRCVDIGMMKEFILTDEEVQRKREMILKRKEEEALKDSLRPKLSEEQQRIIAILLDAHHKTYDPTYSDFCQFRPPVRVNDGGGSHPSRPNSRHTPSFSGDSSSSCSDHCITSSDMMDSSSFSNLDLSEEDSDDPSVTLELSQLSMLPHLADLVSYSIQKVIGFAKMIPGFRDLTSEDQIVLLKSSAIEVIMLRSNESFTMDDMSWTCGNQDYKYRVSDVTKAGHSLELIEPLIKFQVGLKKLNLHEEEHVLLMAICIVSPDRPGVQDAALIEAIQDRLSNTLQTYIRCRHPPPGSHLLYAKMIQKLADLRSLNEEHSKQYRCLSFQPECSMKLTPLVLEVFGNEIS
Procedure, shortened: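 After VDR-bla cells are plated and left 4 h at 37C, DMSO-dissolved compounds and 3 nM (final) calcitriol agonist are added. Incubation continues 16 h at 37C; FRET beta-lactamase substrate then develops 2 h at room temperature.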

[10] = qHTS assay to identify small molecule agonists of the vitamin D receptor (VDR) signaling pathway - cell viability counter screen (AID 743224); further: series mostly up to about 63 µM; on the % scale 0 is the no-effect control and ±100 the full control effect; nearly all actives have a fitted effect of over 50% in size
Procedure, shortened: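 VDR-bla cells, 4 h after plating, exposed to compounds for 16 h at 37C; viability then read in the same wells as CellTiter-Glo luminescence after 30 min at room temperature, following the bla FRET read.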

[11] = qHTS assay to identify small molecule agonists of the NFkB signaling pathway (AID 1159509; active means well fitted curve in the direction sought with a large enough effect in the signal ratio in the repeat runs, not every such curve was filed as active; the % refers to the signal ratio)
Procedure, shortened: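 NFkB-bla ME-180 cells with a beta-lactamase reporter under an NF-kB response element were plated overnight, treated with compounds in DMSO for 5 hr at 37 C, then loaded with FRET substrate for 1.5 hr at room temperature.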

[12] = qHTS assay to identify small molecule agonists of the NFkB signaling pathway - cell viability counter screen (AID 1159515; calls by dose curve; further: series mostly up to about 61 µM; on the % scale 0 is the no-effect control and ±100 the full control effect; nearly all actives have a fitted effect of over 55% in size)
Procedure, shortened: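 NFkB-bla ME-180 cells, 2,000/well, plated overnight at 37 C; compound added for 5 hr at 37 C. Viability read in the same wells as the bla reporter, by CellTiter-Glo luminescence after 30 min at room temperature.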

[13] = qHTS assay to identify small molecule agonists of the endoplasmic reticulum stress response signaling pathway (AID 1159516; active means well fitted activation curve with a large enough effect in the signal ratio in the repeat runs, not every such curve was filed as active; the % refers to the signal ratio; further: on the % scale 0 is the no-effect control and ±100 the full control effect)
Procedure, shortened: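 CellSensor ESRE-bla HeLa cells, 1,500 per well, plated overnight, then exposed to compounds for 5 hr at 37 C. Beta-lactamase reporter read with LiveBLAzer B/G FRET substrate after 2 hr at room temperature, 405 nm excitation, 460 and 530 nm emission.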

[14] = qHTS assay to identify small molecule agonists of the endoplasmic reticulum stress response signaling pathway - cell viability counter screen (AID 1159517; calls by dose curve;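 further: HeLa cells carrying an ER stress response element beta-lactamase reporter; series mostly up to about 61 µM; on the % scale 0 is the no-effect control and ±100 the full control effect; nearly all actives have a fitted effect of over 50% in size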)
Procedure, shortened: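 Luminescence readout: CellTiter-Glo, 30 min RT, same wells as the ESRE-bla reporter read. HeLa ESRE-bla, 1,500 cells/well, o/n 37 C; cpd 5 hr 37 C/5% CO2.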

[15] = qHTS assay to identify small molecule antagonists of the retinoid-related orphan receptor gamma (ROR-gamma) signaling pathway - cell viability counter screen (AID 1159520)
Procedure, shortened: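 Tet-on ROR gamma CHO cells (1,000/well) were plated 4 hr, given compounds in DMSO for 2 hr at 37 C, then induced with 1 uM final doxycycline for 16 hr. Viability was read as ATP by CellTiter-Glo luminescence after 30 min.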

[16] = molecular target: Nuclear receptor ROR-gamma (Homo sapiens) (UniProt P51449); test: qHTS assay to identify small molecule antagonists of the retinoid-related orphan receptor gamma (ROR-gamma) signaling pathway (AID 1159521)
Procedure, shortened: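 Readout: ONE-Glo luciferase luminescence, 30 min at room temperature. System: Tet-on RORγ CHO, RORE-LUC. Sequence: compound 2 h, doxycycline 1 uM final, 16 h at 37 C.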

[17] = qHTS assay to identify small molecule agonists of the AP-1 signaling pathway - cell viability counter screen (AID 1159525; calls by dose curve; further: nearly all actives have a fitted effect of over 55% in size)
Procedure, shortened: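 ME-180 AP-1-bla, 2500 cells/well, Opti-MEM + 0.5% dialyzed FBS; overnight 37 °C; cpd 15-pt titration, 5 h 37 °C; CellTiter-Glo 30 min RT; luminescence read; normalised to TOAB and DMSO controls.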

[18] = qHTS assay to identify small molecule agonists of the AP-1 signaling pathway (AID 1159526; calls by dose curve; further: on the % scale 0 is the no-effect control and ±100 the full control effect)
[19] = qHTS assay to identify small molecule antagonists of the vitamin D receptor (VDR) signaling pathway - cell viability counter screen (AID 743225)
Procedure, shortened: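 Cytotoxicity toward the VDR-bla HEK 293T line was scored by ATP-based CellTiter-Glo luminescence, read in the wells already used for the beta-lactamase readout after 16 h compound treatment under 3 nM 1-alpha,25-dihydroxyvitamin D3 stimulation.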

[20] = molecular target: Vitamin D3 receptor (Homo sapiens) (UniProt P11473); test: qHTS assay to identify small molecule agonists of the vitamin D receptor (VDR) signaling pathway (AID 743222; calls by dose curve; further: on the % scale 0 is the no-effect control and ±100 the full control effect)
Procedure, shortened: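 VDR-bla cells plated 4 h at 37 C, then exposed to compounds for 16 h at 37 C. Beta-lactamase reporter activity measured by fluorescence after 2 h room-temperature loading with LiveBLAzer B/G FRET substrate.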

CC1(C)[C@H]2CC[C@](C)(C2)[C@H]1O
inactive: outcome [1] | outcome [2] | outcome [3] | outcome [4] | outcome [5] | outcome [6] | outcome [7] | outcome [8] | outcome [9] | outcome [10] | outcome [11] | outcome [12] | outcome [13] | outcome [14] | outcome [15] | outcome [16] | outcome [17] | outcome [18]

CC(O)CC(C)O (stereo not drawn)
inactive: outcome [1] | outcome [2] | outcome [3] | outcome [4] | outcome [5] | outcome [7] | outcome [8] | outcome [9] | outcome [10] | outcome [19] | outcome [11] | outcome [12] | outcome [13] | outcome [14] | outcome [15] | outcome [16] | outcome [17] | outcome [18]

Cc1ccnc(N)c1
inactive: outcome [1] | outcome [2] | outcome [3] | outcome [4] | outcome [5] | outcome [6] | outcome [7] | outcome [8] | outcome [10] | outcome [19] | outcome [11] | outcome [12] | outcome [13] | outcome [14] | outcome [15] | outcome [16] | outcome [17] | outcome [18]

C=CC(=O)OCC1CCCO1 (stereo not drawn)
inactive: outcome [1] | outcome [2] | outcome [3] | outcome [4] | outcome [5] | outcome [6] | outcome [7] | outcome [8] | outcome [10] | outcome [19] | outcome [11] | outcome [12] | outcome [13] | outcome [14] | outcome [15] | outcome [16] | outcome [17] | outcome [18]

CN1C[C@@H]2C[C@H]1CN2c1cc2c(cc1F)c(=O)c(C(=O)O)cn2C1CC1
inactive: outcome [1] | outcome [2] | outcome [3] | outcome [4] | outcome [5] | outcome [6] | outcome [7] | outcome [8] | outcome [20] | outcome [9] | outcome [10] | outcome [19] | outcome [11] | outcome [12] | outcome [13] | outcome [14] | activity, negative = cytotoxicity [15] 0.279% [at 19 µM] | activity change, negative = inhibition [16] 4.47% [at 19 µM] | viability change, negative = cytotoxic [17] 6.22% [at 15.8 µM] | activation [18] -4.01% [at 15.8 µM]

O=C(NCN1CCOCC1)c1cnccn1
inactive: outcome [1] | outcome [2] | outcome [3] | outcome [4] | outcome [6] | outcome [8] | outcome [20] | outcome [10] | outcome [19] | outcome [11] | outcome [12] | outcome [13] | outcome [14] | outcome [15] | outcome [16] | outcome [17] | outcome [18]

CC(C)(CO)C(O)C(=O)NCCCO (stereo not drawn)
inactive: outcome [1] | outcome [2] | outcome [3] | outcome [4] | outcome [5] | outcome [6] | outcome [7] | outcome [8] | outcome [9] | outcome [10] | outcome [19] | outcome [11] | outcome [12] | outcome [13] | outcome [14] | outcome [15] | outcome [16] | outcome [17] | outcome [18]
